Measurements published in the supplement of paper PMC10338343.
± gives the standard deviation. Over roughly 8,200 sequences, “pre-steady-state target cleavage rate” has its median near 0.024; the highest 2% begin near 1.3. This excerpt belongs to a sample that is enriched for the highest values.

Tested on: MIWI (PIWIL1) piRISC loaded with L1MC piRNA (30 nt)
Assay: pre-steady-state target cleavage rate (min^-1); MIWI and MILI are mouse PIWI proteins and EfPiwi is from a freshwater sponge; tags in brackets are library labels; higher = faster piRNA-guided slicing of the target
Conditions: guide: L1MC piRNA 5'p-UAACUAAAUACUAUGCAAGCUGUAGGUCCU
Method in brief: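 The method was Cleave-'n-Seq, in which uncleaved targets from a transcribed, DNA-blocked target RNA library were sequenced after exposure to active affinity-purified piRISC carrying one synthetic guide, with or without GTSF1 partner protein. Reactions contained 0.1 nM library, 1 nM piRISC and, where present, 500 nM GTSF1 in HEPES–potassium acetate buffer at 33 °C for 0–8 or 0–960 min. Reads were normalised to depth and to weakly complementary targets, three trials were pooled, and k3 was capped at 0.0001 min^-1. The pre-steady-state cleavage rate came from a burst-and-steady-state fit.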

[1] = auxiliary factor: 500 nM mouse GTSF1
[2] = auxiliary factor: none (no GTSF1)

Row | Sequence | pre-steady-state target cleavage rate [1] | pre-steady-state target cleavage rate [2]
1 | UCCUGGUACAGCUUGCAUAGUUAAUAGAAA | 0.023 ± 0.0089 | –
2 | UCCUGGAACAGCUUCAUAGUAUUUAGUUA | 0.95 ± 0.051 | 0.00772 ± 0.0027
3 | ACGACCUACAGCUUGCAUAGUAUUUAGUUA | 1.56 ± 0.064 | 0.0997 ± 0.017
4 | UCCUGGAUCAGCUUGCAUAGUAUUUUAGUUA | 0.979 ± 0.05 | 0.0222 ± 0.0046
5 | UCGACCUACAGCAUGGAUAGUAUUUAGUUA | 1.59 ± 0.076 | 0.0294 ± 0.005
6 | UCCUGGAACUCCUUGCAUAGUAUUUAGUUA | 0.46 ± 0.048 | 0.00821 ± 0.0033
7 | UCGUCCUUCAGCUUGCAUAGUAUUUAGUUA | 1.41 ± 0.038 | 0.0596 ± 0.01
8 | AGGACCUACUGCUUGCAUAGUAUUUAGUUA | 1.21 ± 0.049 | 0.0777 ± 0.012
9 | UCGACCUACAGCAUGCAUUGUAUUUAGUUA | 0.944 ± 0.04 | 0.0101 ± 0.0026
10 | UCGACCUACUGCAUGCAUAGUAUUUAGUUA | 1.33 ± 0.056 | 0.0324 ± 0.0055
11 | UCCUGCAUCAGCUUGCAUAGUAUUUAGUUA | 1.2 ± 0.066 | 0.0666 ± 0.014
12 | UCCUGCUACAGCUUGGUUAGUAUUUACAAA | 0.0104 ± 0.0047 | –
13 | UCCUGGAUGAGAUUGCAUAGUAUUUAGUUA | 0.117 ± 0.011 | 0.00369 ± 0.0027
14 | AGGACCUACACGAUGCAUAGUAUUUACAAA | 0.19 ± 0.025 | –
15 | UCCACCGUACAGCUUGCAUAGUAUUUAGUUA | 1.18 ± 0.054 | 0.0628 ± 0.012
16 | UCCUCCUUCUGCUUGCAUAGUAUUUAGUUA | 1.18 ± 0.038 | 0.0546 ± 0.0091
17 | UCCUGGAUCAGCUUGCAUAGAAUUUACAAA | 0.0559 ± 0.014 | –
18 | UCCACCUACAGCUUGCAUAGUAUUUAGUA | 0.445 ± 0.043 | 0.00981 ± 0.0037
19 | UGCACCUACAGCAUGCAUAGUAUUUAGUUA | 0.998 ± 0.092 | 0.0271 ± 0.0047
20 | UCGACCUACAGCAAGCAUAGUAUUUAGAAA | 0.349 ± 0.041 | –
21 | UCCUGGAACAGCUUGCAUAGUAUCUAGUUA | 0.508 ± 0.045 | 0.0563 ± 0.011
22 | UCCUGGUACAGCUUGCAUAGUAAUUAGAUA | 0.209 ± 0.042 | 0.00778 ± 0.0021

Row | Sequence | pre-steady-state target cleavage rate [1] | pre-steady-state target cleavage rate [2]
23 | UGGACCUACAGCUGGCAUAGUAUUUAGUUA | 1.04 ± 0.044 | 0.0463 ± 0.011
24 | AGGACCUUACAGCUUGCAUAGUAUUUAGUUA | 1.33 ± 0.06 | 0.0925 ± 0.016
25 | UCCUGGAUGAGCUUGCUUAGUAUAUAGUUA | 0.0747 ± 0.013 | 0.0101 ± 0.0035
26 | UCCUCCUACAGCUUGCAUAGUUAAUAGAAA | 0.0486 ± 0.014 | –
27 | UCCUCGAACAGCUUGCAUAGUAUUUAGUAA | 0.982 ± 0.042 | 0.0424 ± 0.008
28 | UCCUGGUACAGCUUGCAUAGUAUUAUGAAA | 0.119 ± 0.037 | –
29 | UCCUGGAUCUGCUUGCAUUGUAUUUAGUUA | 0.228 ± 0.037 | 0.0147 ± 0.0049
30 | UCCUCCUACAGCUUCGAUAGUAUUUAGUAA | 0.263 ± 0.031 | –
31 | AGGACCUACAGCAUGCAUAGUAUUUAGUUA | 1.33 ± 0.06 | 0.073 ± 0.015
32 | UCGACCGACAGCUUGCAUAGUAUUUAGUUA | 1.41 ± 0.05 | 0.0741 ± 0.012
33 | UGGACCUACCAGCUUGCAUAGUAUUUAGUUA | 1.25 ± 0.1 | 0.0599 ± 0.013
34 | UCCUCCUACAGCAUGCAUAGUAUUUAGUUA | 1.2 ± 0.051 | 0.0219 ± 0.0048
35 | UGGUCCUACAGCUUGCUUAGUAUUUAGUUA | 1.21 ± 0.035 | 0.0478 ± 0.0087
36 | UGGACCUACAGCUUGCAUAGUUAUUUAGUUA | 0.0473 ± 0.0076 | 0.00533 ± 0.0021
37 | UCCUGGAUGUCCUUGCAUAGUAGUUAGUUA | 0.00603 ± 0.0046 | 0.00268 ± 0.0023
38 | UCCUGCUACAGCUAGCAUAGUAUUUUCAAA | 0.0744 ± 0.023 | –
39 | UCGACCUACAGCUUGCAUAGUAAUUAGUUA | 1.08 ± 0.049 | 0.0469 ± 0.012
40 | UCCUCCUACAGUUGCAUAGUAUUUAGUUA | 0.742 ± 0.046 | 0.00376 ± 0.0017
41 | UCGACCUAUCAGCUUGCAUAGUAUUUAGUUA | 1.61 ± 0.06 | 0.0851 ± 0.018
42 | AGGACCUACAGCUUGCAAAGUAUAUAGUUA | 0.667 ± 0.049 | 0.0238 ± 0.0054
43 | UCCUGGAACAGCUUGCAAAGUAUUUUCAAA | 0.0876 ± 0.018 | 0.00328 ± 0.002
44 | UGCACCUAGAGCUUGCAUAGUAUUUAGUUA | 1.2 ± 0.25 | 0.0155 ± 0.0045
